Measured values as given in PubChem BioAssay AID1159580 (chemical genetic matrix, 2015).
About 2,000 (36%) of roughly 5,500 compounds were called active. Roughly 18% stayed inconclusive and do not appear here. Cut-off read from the data, not from the text of the source: active = normalized growth mostly below about 0.91 (no sharp cut-off); inconclusive = no clear call, values can overlap the other calls; inactive = mostly above about 0.92. This is one part of the list.

Assay: chemical genetic growth profiling, strain panel (AID 1159580);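 note: tested at 20 µM; growth read once vehicle control cultures reached saturation at 30 °C; 1 = growth at the plate median or of vehicle wells; lower values mean less growth of the strain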
Settings: growth OD

Measured: normalized growth

CC[C@H]1OC(=O)[C@H](C)[C@@H](O[C@H]2C[C@@](C)(OC)[C@@H](O)[C@H](C)O2)[C@H](C)[C@@H](O[C@@H]2O[C@H](C)C[C@H](N(C)C)[C@H]2O)[C@](C)(OC)C[C@@H](C)C(=O)[C@H](C)[C@@H](O)[C@]1(C)O
inactive: S. cerevisiae deletion strains, locus YAL013W, strain DEP1, hits give low values 0.992 | S. cerevisiae deletion strains, locus YBR021W, strain FUR4, hits give low values 1.01 | S. cerevisiae deletion strains, locus YBR229C, strain ROT2, hits give low values 0.989 | S. cerevisiae deletion strains, locus YCL029C, strain bik1, hits give low values 0.994 | S. cerevisiae deletion strains, locus YDL035C, strain GPR1, hits give low values 0.977 | S. cerevisiae deletion strains, locus YDL074C, strain BRE1, hits give low values 0.949 | S. cerevisiae deletion strains, locus YDL101C, strain DUN1, hits give low values 0.992 | S. cerevisiae deletion strains, locus YDL134C, strain PPH21, hits give low values 0.989 | S. cerevisiae deletion strains, locus YDL185W, strain tfp1, hits give low values 0.994 | S. cerevisiae deletion strains, locus YDL192W, strain arf1, hits give low values 0.966 | S. cerevisiae deletion strains, locus YDR101C, strain arx1, hits give low values 0.973 | S. cerevisiae deletion strains, locus YDR150W, strain NUM1, hits give low values 0.987 | S. cerevisiae deletion strains, locus YDR162C, strain NBP2, hits give low values 0.974 | S. cerevisiae deletion strains, locus YDR318W, strain mcm21, hits give low values 0.986 | S. cerevisiae deletion strains, locus YDR388W, hits give low values 0.986 | S. cerevisiae deletion strains, locus YDR502C, strain sam2, hits give low values 0.99 | S. cerevisiae deletion strains, locus YEL061C, strain CIN8, hits give low values 0.985 | S. cerevisiae deletion strains, locus YER110C, hits give low values 1.04 | S. cerevisiae deletion strains, locus YER155C, strain BEM2, hits give low values 0.987 | S. cerevisiae deletion strains, locus YER167W, strain BCK2, hits give low values 0.986 | S. cerevisiae deletion strains, locus YGL078C, strain dbp3, hits give low values 1.01 | S. cerevisiae deletion strains, locus YGL086W, strain mad1, hits give low values 0.969 | S. cerevisiae deletion strains, locus YGL248W, strain PDE1, hits give low values 0.986 | S. cerevisiae deletion strains, locus YGR078C, strain PAC10, hits give low values 0.991 | S. cerevisiae deletion strains, locus YGR135W, strain pre9, hits give low values 0.989 | S. cerevisiae deletion strains, locus YGR229C, strain SMI1, hits give low values 0.963 | S. cerevisiae deletion strains, locus YGR252W, strain gcn5, hits give low values 0.932 | S. cerevisiae deletion strains, locus YHR030C, strain SLT2, hits give low values 0.986 | S. cerevisiae deletion strains, locus YHR079C, strain IRE1 (second series), hits give low values 0.983 | S. cerevisiae deletion strains, locus YHR094C, strain hxt1, hits give low values 0.982 | S. cerevisiae deletion strains, locus YHR129C, strain ARP1, hits give low values 0.981 | S. cerevisiae deletion strains, locus YHR200W, strain rpn10, hits give low values 0.98 | S. cerevisiae deletion strains, locus YIL066C, strain RNR3, hits give low values 0.985 | S. cerevisiae deletion strains, locus YIL073C, strain SPO22, hits give low values 0.985 | S. cerevisiae deletion strains, locus YIL125W, strain kgd1, hits give low values 1.01 | S. cerevisiae deletion strains, locus YIR030C, strain dcg1, hits give low values 0.999 | S. cerevisiae deletion strains, locus YJL095W, strain BCK1, hits give low values 0.971 | S. cerevisiae deletion strains, locus YJL134W, strain LCB3, hits give low values 0.989 | S. cerevisiae deletion strains, locus YJL168C, strain set2, hits give low values 0.978 | S. cerevisiae deletion strains, locus YJL187C, strain SWE1 (second series), hits give low values 0.989 | S. cerevisiae deletion strains, locus YJR043C, strain POL32, hits give low values 0.958 | S. cerevisiae deletion strains, locus YJR075W, strain HOC1, hits give low values 0.954 | S. cerevisiae deletion strains, locus YKL009W, strain mrt4, hits give low values 0.997 | S. cerevisiae deletion strains, locus YKL068W, hits give low values 0.982 | S. cerevisiae deletion strains, locus YKL085W, strain MDH1 (second series), hits give low values 0.978 | S. cerevisiae deletion strains, locus YKL085W, strain MDH1, hits give low values 0.978 | S. cerevisiae deletion strains, locus YKL190W, strain CNB1, hits give low values 0.967 | S. cerevisiae deletion strains, locus YKR001C, strain vps1, hits give low values 0.999 | S. cerevisiae deletion strains, locus YLR039C, strain RIC1, hits give low values 0.979 | S. cerevisiae deletion strains, locus YLR058C, strain SHM2, hits give low values 0.987 | S. cerevisiae deletion strains, locus YLR102C, strain apc9, hits give low values 0.997 | S. cerevisiae deletion strains, locus YLR262C, strain YPT6, hits give low values 1.03 | S. cerevisiae deletion strains, locus YLR268W, strain sec22, hits give low values 0.987 | S. cerevisiae deletion strains, locus YLR330W, strain CHS5, hits give low values 0.992 | S. cerevisiae deletion strains, locus YLR342W, strain FKS1 (second series), hits give low values 0.956 | S. cerevisiae deletion strains, locus YLR371W, strain rom2, hits give low values 0.967 | S. cerevisiae deletion strains, locus YLR418C, strain cdc73, hits give low values 0.916 | S. cerevisiae deletion strains, locus YML016C, strain PPZ1, hits give low values 0.986 | S. cerevisiae deletion strains, locus YML032C, strain rad52, hits give low values 0.971 | S. cerevisiae deletion strains, locus YML124C, strain tub3, hits give low values 0.983 | S. cerevisiae deletion strains, locus YMR078C, strain ctf18, hits give low values 1 | S. cerevisiae deletion strains, locus YMR223W, strain ubp8, hits give low values 0.998 | S. cerevisiae deletion strains, locus YMR263W, strain SAP30, hits give low values 0.987 | S. cerevisiae deletion strains, locus YMR307W, strain GAS1, hits give low values 0.789 | S. cerevisiae deletion strains, locus YNL067W, strain RPL9B, hits give low values 0.983 | S. cerevisiae deletion strains, locus YNL128W, strain TEP1, hits give low values 0.979 | S. cerevisiae deletion strains, locus YNL153C, strain GIM3, hits give low values 0.983 | S. cerevisiae deletion strains, locus YNL233W, strain BNI4, hits give low values 0.982 | S. cerevisiae deletion strains, locus YNL250W, strain rad50, hits give low values 1 | S. cerevisiae deletion strains, locus YNL271C, strain bni1, hits give low values 1.01 | S. cerevisiae deletion strains, locus YNL298W, strain CLA4, hits give low values 1.02 | S. cerevisiae deletion strains, locus YNL307C, strain MCK1, hits give low values 1 | S. cerevisiae deletion strains, locus YNL322C, strain KRE1, hits give low values 0.987 | S. cerevisiae deletion strains, locus YNR052C, strain pop2, hits give low values 0.937 | S. cerevisiae deletion strains, locus YOL006C, strain TOP1, hits give low values 0.757 | S. cerevisiae deletion strains, locus YOL012C, strain htz1 0.325 | S. cerevisiae deletion strains, locus YOL147C, strain pex11, hits give low values 0.993 | S. cerevisiae deletion strains, locus YOR061W, strain CKA2, hits give low values 0.987 | S. cerevisiae deletion strains, locus YOR069W, strain VPS5, hits give low values 0.98 | S. cerevisiae deletion strains, locus YOR136W, strain idh2, hits give low values 1.01 | S. cerevisiae deletion strains, locus YOR144C, strain elg1, hits give low values 0.973 | S. cerevisiae deletion strains, locus YOR184W, strain ser1, hits give low values 0.991 | S. cerevisiae deletion strains, locus YOR316C, strain cot1, hits give low values 0.986 | S. cerevisiae deletion strains, locus YPL055C, strain LGE1, hits give low values 0.962 | S. cerevisiae deletion strains, locus YPL241C, strain CIN2, hits give low values 0.976 | S. cerevisiae deletion strains, locus YPR119W, strain clb2, hits give low values 0.975 | S. cerevisiae deletion strains, locus YPR141C, strain kar3, hits give low values 1.01 | S. cerevisiae deletion strains, locus YPR163C, strain tif3, hits give low values 0.955 | S. cerevisiae deletion strains, locus YPR167C, strain met16, hits give low values 0.996 | S. cerevisiae deletion strains, strain wtn01, hits give low values 0.964 | S. cerevisiae strains, strain wild type, hits give low values 0.982
